Data taken from PubChem BioAssay AID588338 (NMMLSC, 2011).
The campaign covered roughly 1,300 compounds. About 20 (2%) were called active. These entries were drawn from the full list. Unmarked numbers belong to inactive results.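 How the source made its calls: active means inhibition above 50%, about 3 SD of the inhibition seen with non-fluorescent compounds; inactive means the rest.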

Test: interference with GST/GSH bead binding – biochemical, cherry pick 1, flow cytometry, artefact control for arrestin-AP2 inhibitor project, confirmation (AID 588338);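 further: fluorescein maleimide labelled GST captured on 4 micron glutathione beads; higher means more loss of bead fluorescence from quenching or blocked binding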
Conditions: GST-fluorescein binding to GSH beads, fluorescence, counter-screen; at 10 µM; active compounds read high

SMILES	inhibition
Cc1ccc(Cl)cc1-c1ccc(/C=N/n2cnnc2)o1	-2.14%
COC(=O)C1CC2=C(CC(C)(C)CC2=O)N(c2ccccc2)C1=O (centres undefined)	-0.09%
CC(C)C[C@H](NC(=O)N1CCn2c1nc1ccccc12)C(=O)NC1CC1	-5.48%
Cc1ccc(CNC(=O)C2CC(=O)N(C3CCCCCCC3)C2)cc1 (centres undefined)	-4.09%
Cc1ccc(C2(C)NC(=O)N(CC(=O)Nc3ccccc3C(=O)N3CCCCC3)C2=O)cc1 (centres undefined)	-3.63%
O=C(c1ccc(S(=O)(=O)NCc2ccco2)cc1)N1CCN(c2ccccc2)CC1	8.86%
Cc1cccc(C)c1NC(=O)C(Cl)C(=O)c1ccccc1 (centres undefined)	-5.59%
CCOc1ccc(C(=O)NC2CCN(CC(=O)NCc3cccs3)CC2)cc1	-10.1%
CCC(=O)Nc1nc2ccccc2n1Cc1ccccc1C	6.47%
COC(=O)c1cc(NC(=O)c2nn(C)c(=O)c3ccccc23)cc(C(=O)OC)c1	-0.11%
Cc1ccc(S(=O)(=O)N2CCN(C(=O)c3ccccc3-c3nc4ccccc4s3)CC2)c(C)c1	-4.41%
CC(=O)NCCNC(=O)c1cc(-c2cccc3ccccc23)nc2ccccc12	8.05%
O=C(NCC1(N2CCCCC2)CCCCC1)c1cccc(S(=O)(=O)Nc2ccccc2Cl)c1	-0.81%
COc1cc2c(cc1NC(=O)COC(=O)/C=C/c1ccccc1)oc1ccccc12	-10.3%
CCC(C(=O)OC)n1cnc2c(oc3ccccc32)c1=O (centres undefined)	-1.51%
Cc1cc(C)cc(Oc2nc3c(C)cccn3c(=O)c2/C=C(\C#N)C(=O)NC2CCS(=O)(=O)C2)c1 (centres undefined)	-0.21%
CN(C)c1ccc(NC(=O)c2ccncc2)c2ccccc12	-4.94%
Cn1c(=O)c2c(nc(N/N=C/c3cccs3)n2Cc2ccc(Br)cc2)n(C)c1=O	0.63%
CC(NCCc1ccc(S(N)(=O)=O)cc1)C(=O)NCc1ccccc1 (centres undefined)	1.19%
COc1cc2c(cc1OC)CN(C(=O)c1cc(=O)c3ccccc3o1)CC2	-0.62%
Cc1ccc(OCCCC(=O)Nc2ccc3c(c2)OCCO3)cc1	-3.79%
O=C(C1CCCO1)N1CCN(S(=O)(=O)c2ccc(Br)cc2)CC1 (centres undefined)	-16.4%
Cc1cc(C(=O)Nc2ccc(C)c(S(=O)(=O)N3CCOCC3)c2)c2ccccc2n1	3.01%
CC(C)c1nnc(NC(=O)CCC(=O)N2CCN(c3cccc(Cl)c3)CC2)s1	-10.6%
Cn1c(=O)c([N+](=O)[O-])c(Oc2ccccc2)c2ccccc21	-0.63%
O=c1[nH]c2ccccc2n2c(-c3ccccc3)nnc12	36.4%
Cc1cccc(Nc2ccccc2C(=O)NCc2ccco2)c1C	-4.39%
Cc1ccc(S(=O)(=O)N2CCCCC2)cc1NC(=O)c1cccnc1	-0.2%
CC(CN1CCCCC1)OC(=O)c1ccccc1Cl (centres undefined)	0.92%
